# Test system: VDR:RXRa (NR concentration 270 nM, RXRa partner concentration 90 nM)
# Assay: PBM binding z-score (relative to random genomic background probes); higher = stronger binding; sequences stand for … in GC…GCGATTGACAGCGTAGAATGAAGG
# Protocol: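 Protein-binding microarray (Agilent 4x180K custom design, double-stranded 60-nt probes: 5' GC cap, 34-nt variable region, 24-nt constant primer region; full probe sequence given). Purified or IVT nuclear receptor:RXRα heterodimers (3:1 NR:RXRα, mostly 270:90 nM) or homodimers were incubated for 1 h in PBS with 2% milk and no ligand, then detected with Alexa488 antibodies. Fluorescence from o1-orientation probes (~5 replicates averaged) was converted to z-scores against 500 random hg19 background probes. Variable regions are seed direct-repeat (DR0–DR5) sites, all their single-nucleotide variants and half-site ablations.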
row,Sequence,PBM binding z-score
1,CCTACTGGGCCACGGTCATTGATCAGTCAAAGCA,-0.388
2,GATACAGGGTCAGCTAGAGGCCATAGTATGGAAA,4.05
3,GCAGACAGGTGAAACCCAGGTAACTCAGGGTGGC,-0.302
4,ACTCGGAGGACAAAGGTCAGAGCCACGCCAGTGA,3.43
5,CGTTACGGGTCACTGACAGGTTATAGCATTTGGA,3.87
6,TCATATAGGTAAAGCTGAAAGTCGAACGATATGA,0.186
7,TCTCGGAGGACAGGAAGGTCAGAGCTTTCCAGAG,1.57
8,CCGACTGGGGCTTAAGGTTACCATAAGCCAGCCC,-0.156
9,AGAAGGAGGTTACCAAAGATCAGGGAAACGCTTG,0.838
10,CCTCCTGGGCCATTCAGAGGTCATTGATCATATG,3.97
11,CGAACTAGGTCATCCAGGACAGTGGATACATTGA,4.5
12,CTACCAAGGTGAATAAGGTCGTTGATTACTATTC,5.52
13,TCTATTTGGTCAAAGGTCACACACTCGAAATGCG,5.41
14,AGTCAAAGTTCGGGACGAGGTAACGTAAAGCACG,0.784
15,CCTTACGGGTCAAGGTTCTAGCACGGGTGGTACG,3.1
16,GTACCAAGGTGAATAGGTAGTTGATGAGTAGGCG,-0.15
17,ATCTCTAGGTAACCAAGTTCAGTGCATGCCGAAC,4.21
18,CAAACTAGGTCAAGAGGTCGAAGTCCGCTTCCCG,4.04
19,ACACACAGGTGATGAAGGTAACTCAGGCTATCAT,0.511
20,ATCGAAAGGCCGAGGTGAGTATAGAGAAAGGGAA,-0.47

row,Sequence,PBM binding z-score
1,CCTTACGGGTCACTGACAGGTTATACCATTTGGA,3.9
2,CCTATTAGCTGACCATAAGGGCAACCGAAGCTCG,0.159
3,TCTATTACTTGATTAGGGCAACCGAAACAGCGGA,0.676
4,TCTTGTAGATCAAAGGTTAAGGAAGCCGAAGCCT,1.59
5,ATATGTAGGTTGAGGGTCATTCAGGTTGGTTCGC,4.78
6,CAAACTAGGTCAAAGAGGTCAAAGTCCGTGCGTA,7.75
7,GCTTGAAGATCAAGGTTAAGAAAGACTAAGCTAA,0.0982
8,TCTTGGAGATCAGCAGGTTAAGAAAGCTGGCCAA,0.335
9,CCTGCTAGGTCATGGTAAGCTAATCTACAGTATG,1.49
10,TATACAGGGTCAAAGGCCAGGGTACGAATGTCGA,4.93
11,TCATATAGGTAAACAGGTGAAAGACCGTAAGTTA,1.05
12,TAGCCTAGGTTAGATCGGGCCAGTATACGCTATA,-0.4
13,ATCTCTAGGTAAGACTCATTTCAGTGAAGAACGC,0.308
14,CGTCAAAGTTCGACTAAGGTAACGTAAAGCACGC,1.83
15,CCTAGCAGGACAATCTGGGTCACTCAAGGCTTGA,0.704
16,GGAACGAGGGCATTCGAGTGGATAGCATGGCGAT,1.32
17,ATATGTATGTTAAGGGTCATTCAGGTTGGTTCGC,5.25
18,GATACAGGGTCAGCTAGAGGCCAAAGTATGGAAA,4.26
19,TCGAGTAGGTTAAGGGCATTCAGAATGGCGTCGA,0.959
20,CTGACTGGGGCAAAGGTTACCATACTCAGTACGA,2.07

# — the supplement of paper PMC6555819
